# Test results: PubChem BioAssay AID1159580 (chemical genetic matrix, 2015)
# Hit rate of the full screen: of about 5,500 compounds, about 2,000 (36%) were called active. About 18% were inconclusive and are not listed. The list shows a part of the results. Unmarked numbers belong to inactive results. Rule as the data show it: active = normalized growth mostly below about 0.91 (no sharp cut-off); inconclusive = no clear call, values can overlap the other calls; inactive = mostly above about 0.92.
# Assay: chemical genetic growth profiling, strain panel (AID 1159580);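 also: tested at 20 µM; growth read once vehicle control cultures reached saturation at 30 °C; 1 = growth at the plate median or of vehicle wells; lower values mean less growth of the strain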
# Conditions: growth OD
structure (smiles),measurement,setting,value
C=C/C(C)=C\CC1C(C)(O)CCC2C(C)(C)CCCC21C (stereo unspecified),normalized growth,"S. cerevisiae deletion strains, locus YAL013W, strain DEP1, hits give low values",0.143 (active)
same,normalized growth,"S. cerevisiae deletion strains, locus YBR021W, strain FUR4, hits give low values",0.64 (active)
same,normalized growth,"S. cerevisiae deletion strains, locus YBR229C, strain ROT2, hits give low values",0.316 (active)
same,normalized growth,"S. cerevisiae deletion strains, locus YCL029C, strain bik1, hits give low values",0.612 (active)
same,normalized growth,"S. cerevisiae deletion strains, locus YDL035C, strain GPR1, hits give low values",0.139 (active)
same,normalized growth,"S. cerevisiae deletion strains, locus YDL074C, strain BRE1, hits give low values",0.172 (active)
same,normalized growth,"S. cerevisiae deletion strains, locus YDL101C, strain DUN1, hits give low values",0.0723 (active)
same,normalized growth,"S. cerevisiae deletion strains, locus YDL134C, strain PPH21, hits give low values",0.0532 (active)
same,normalized growth,"S. cerevisiae deletion strains, locus YDL185W, strain tfp1, hits give low values",0.842 (active)
same,normalized growth,"S. cerevisiae deletion strains, locus YDL192W, strain arf1, hits give low values",0.0743 (active)
same,normalized growth,"S. cerevisiae deletion strains, locus YDR101C, strain arx1, hits give low values",0.429 (active)
same,normalized growth,"S. cerevisiae deletion strains, locus YDR150W, strain NUM1, hits give low values",0.289 (active)
same,normalized growth,"S. cerevisiae deletion strains, locus YDR162C, strain NBP2, hits give low values",0.0609 (active)
same,normalized growth,"S. cerevisiae deletion strains, locus YDR318W, strain mcm21, hits give low values",0.074 (active)
same,normalized growth,"S. cerevisiae deletion strains, locus YDR388W, hits give low values",0.121 (active)
same,normalized growth,"S. cerevisiae deletion strains, locus YDR502C, strain sam2, hits give low values",0.155 (active)
same,normalized growth,"S. cerevisiae deletion strains, locus YEL061C, strain CIN8, hits give low values",0.154 (active)
same,normalized growth,"S. cerevisiae deletion strains, locus YER110C, hits give low values",0.118 (active)
same,normalized growth,"S. cerevisiae deletion strains, locus YER155C, strain BEM2, hits give low values",0.237 (active)
same,normalized growth,"S. cerevisiae deletion strains, locus YER167W, strain BCK2, hits give low values",0.0638 (active)
same,normalized growth,"S. cerevisiae deletion strains, locus YGL078C, strain dbp3, hits give low values",0.626 (active)
same,normalized growth,"S. cerevisiae deletion strains, locus YGL086W, strain mad1, hits give low values",0.105 (active)
same,normalized growth,"S. cerevisiae deletion strains, locus YGL248W, strain PDE1, hits give low values",0.0559 (active)
same,normalized growth,"S. cerevisiae deletion strains, locus YGR078C, strain PAC10, hits give low values",0.0661 (active)
same,normalized growth,"S. cerevisiae deletion strains, locus YGR135W, strain pre9, hits give low values",0.115 (active)
same,normalized growth,"S. cerevisiae deletion strains, locus YGR229C, strain SMI1, hits give low values",0.0733 (active)
same,normalized growth,"S. cerevisiae deletion strains, locus YGR252W, strain gcn5, hits give low values",0.255 (active)
same,normalized growth,"S. cerevisiae deletion strains, locus YHR030C, strain SLT2, hits give low values",0.056 (active)
same,normalized growth,"S. cerevisiae deletion strains, locus YHR079C, strain IRE1 (second series), hits give low values",0.504 (active)
same,normalized growth,"S. cerevisiae deletion strains, locus YHR094C, strain hxt1, hits give low values",0.099 (active)
same,normalized growth,"S. cerevisiae deletion strains, locus YHR129C, strain ARP1, hits give low values",0.159 (active)
same,normalized growth,"S. cerevisiae deletion strains, locus YHR200W, strain rpn10, hits give low values",0.247 (active)
same,normalized growth,"S. cerevisiae deletion strains, locus YIL066C, strain RNR3, hits give low values",0.0635 (active)
same,normalized growth,"S. cerevisiae deletion strains, locus YIL073C, strain SPO22, hits give low values",0.12 (active)
same,normalized growth,"S. cerevisiae deletion strains, locus YIL125W, strain kgd1, hits give low values",0.128 (active)
same,normalized growth,"S. cerevisiae deletion strains, locus YIR030C, strain dcg1, hits give low values",0.136 (active)
same,normalized growth,"S. cerevisiae deletion strains, locus YJL095W, strain BCK1, hits give low values",0.0688 (active)
same,normalized growth,"S. cerevisiae deletion strains, locus YJL134W, strain LCB3, hits give low values",0.057 (active)
same,normalized growth,"S. cerevisiae deletion strains, locus YJL168C, strain set2, hits give low values",0.203 (active)
same,normalized growth,"S. cerevisiae deletion strains, locus YJL187C, strain SWE1 (second series), hits give low values",0.39 (active)
same,normalized growth,"S. cerevisiae deletion strains, locus YJR043C, strain POL32, hits give low values",0.258 (active)
same,normalized growth,"S. cerevisiae deletion strains, locus YJR075W, strain HOC1, hits give low values",0.1 (active)
same,normalized growth,"S. cerevisiae deletion strains, locus YKL009W, strain mrt4, hits give low values",0.833 (active)
same,normalized growth,"S. cerevisiae deletion strains, locus YKL068W, hits give low values",0.963
same,normalized growth,"S. cerevisiae deletion strains, locus YKL085W, strain MDH1 (second series), hits give low values",0.0898 (active)
same,normalized growth,"S. cerevisiae deletion strains, locus YKL085W, strain MDH1, hits give low values",0.0898 (active)
same,normalized growth,"S. cerevisiae deletion strains, locus YKL190W, strain CNB1, hits give low values",0.0889 (active)
same,normalized growth,"S. cerevisiae deletion strains, locus YKR001C, strain vps1, hits give low values",0.0677 (active)
same,normalized growth,"S. cerevisiae deletion strains, locus YLR039C, strain RIC1, hits give low values",0.111 (active)
same,normalized growth,"S. cerevisiae deletion strains, locus YLR058C, strain SHM2, hits give low values",0.0878 (active)
same,normalized growth,"S. cerevisiae deletion strains, locus YLR102C, strain apc9, hits give low values",0.186 (active)
same,normalized growth,"S. cerevisiae deletion strains, locus YLR262C, strain YPT6, hits give low values",0.121 (active)
same,normalized growth,"S. cerevisiae deletion strains, locus YLR268W, strain sec22, hits give low values",0.0849 (active)
same,normalized growth,"S. cerevisiae deletion strains, locus YLR330W, strain CHS5, hits give low values",0.057 (active)
same,normalized growth,"S. cerevisiae deletion strains, locus YLR342W, strain FKS1 (second series), hits give low values",0.0927 (active)
same,normalized growth,"S. cerevisiae deletion strains, locus YLR371W, strain rom2, hits give low values",0.0695 (active)
same,normalized growth,"S. cerevisiae deletion strains, locus YLR418C, strain cdc73, hits give low values",0.107 (active)
same,normalized growth,"S. cerevisiae deletion strains, locus YML016C, strain PPZ1, hits give low values",0.0581 (active)
same,normalized growth,"S. cerevisiae deletion strains, locus YML032C, strain rad52, hits give low values",0.621 (active)
same,normalized growth,"S. cerevisiae deletion strains, locus YML124C, strain tub3, hits give low values",0.184 (active)
same,normalized growth,"S. cerevisiae deletion strains, locus YMR078C, strain ctf18, hits give low values",0.0993 (active)
same,normalized growth,"S. cerevisiae deletion strains, locus YMR223W, strain ubp8, hits give low values",0.0709 (active)
same,normalized growth,"S. cerevisiae deletion strains, locus YMR263W, strain SAP30, hits give low values",0.153 (active)
same,normalized growth,"S. cerevisiae deletion strains, locus YMR307W, strain GAS1, hits give low values",0.127 (active)
same,normalized growth,"S. cerevisiae deletion strains, locus YNL067W, strain RPL9B, hits give low values",0.421 (active)
same,normalized growth,"S. cerevisiae deletion strains, locus YNL128W, strain TEP1, hits give low values",0.0735 (active)
same,normalized growth,"S. cerevisiae deletion strains, locus YNL153C, strain GIM3, hits give low values",0.215 (active)
same,normalized growth,"S. cerevisiae deletion strains, locus YNL233W, strain BNI4, hits give low values",0.0602 (active)
same,normalized growth,"S. cerevisiae deletion strains, locus YNL250W, strain rad50, hits give low values",0.894 (active)
same,normalized growth,"S. cerevisiae deletion strains, locus YNL271C, strain bni1, hits give low values",0.336 (active)
same,normalized growth,"S. cerevisiae deletion strains, locus YNL298W, strain CLA4, hits give low values",0.611 (active)
same,normalized growth,"S. cerevisiae deletion strains, locus YNL307C, strain MCK1, hits give low values",0.072 (active)
same,normalized growth,"S. cerevisiae deletion strains, locus YNL322C, strain KRE1, hits give low values",0.169 (active)
same,normalized growth,"S. cerevisiae deletion strains, locus YNR052C, strain pop2, hits give low values",0.527 (active)
same,normalized growth,"S. cerevisiae deletion strains, locus YOL006C, strain TOP1, hits give low values",0.128 (active)
same,normalized growth,"S. cerevisiae deletion strains, locus YOL012C, strain htz1",0.258
same,normalized growth,"S. cerevisiae deletion strains, locus YOL147C, strain pex11, hits give low values",0.152 (active)
same,normalized growth,"S. cerevisiae deletion strains, locus YOR061W, strain CKA2, hits give low values",0.05 (active)
same,normalized growth,"S. cerevisiae deletion strains, locus YOR069W, strain VPS5, hits give low values",0.078 (active)
same,normalized growth,"S. cerevisiae deletion strains, locus YOR136W, strain idh2, hits give low values",0.101 (active)
same,normalized growth,"S. cerevisiae deletion strains, locus YOR144C, strain elg1, hits give low values",0.423 (active)
same,normalized growth,"S. cerevisiae deletion strains, locus YOR184W, strain ser1, hits give low values",0.0788 (active)
same,normalized growth,"S. cerevisiae deletion strains, locus YOR316C, strain cot1, hits give low values",0.113 (active)
same,normalized growth,"S. cerevisiae deletion strains, locus YPL055C, strain LGE1, hits give low values",0.201 (active)
same,normalized growth,"S. cerevisiae deletion strains, locus YPL241C, strain CIN2, hits give low values",0.358 (active)
same,normalized growth,"S. cerevisiae deletion strains, locus YPR119W, strain clb2, hits give low values",0.079 (active)
same,normalized growth,"S. cerevisiae deletion strains, locus YPR141C, strain kar3, hits give low values",0.958
same,normalized growth,"S. cerevisiae deletion strains, locus YPR163C, strain tif3, hits give low values",0.0854 (active)
same,normalized growth,"S. cerevisiae deletion strains, locus YPR167C, strain met16, hits give low values",0.067 (active)
same,normalized growth,"S. cerevisiae deletion strains, strain wtn01, hits give low values",0.0803 (active)
same,normalized growth,"S. cerevisiae strains, strain wild type, hits give low values",0.125 (active)
